The text below walks through data of PubChem BioAssay.

The source made the active and inactive calls. Unless noted, how the calls were made is not given here.

Assay [1] in a line: HepG2 liver cancer cell viability effects, profiling panel, resazurin fluorescence, 24 h, PK04 Diversity Set (AID 1172). Further: test concentration not given here. The note with it: higher = more signal. (In general: Resazurin is reduced to fluorescent resorufin, in cell work by metabolically active cells.)
Assay [2] in a line: basal S. cerevisiae growth modulation, no modifier, primary screen, OD600, strain BY4716, 24 h, basal condition (AID 1173). The note with it: OD600, 24 h, higher = more signal, called active from +8 up or from −8 down.
Assay [3] in a line: MM1S myeloma cell viability, profiling panel, resazurin fluorescence, basal, 24 h, PK04 Diversity Set (AID 1174). Further: test concentration not given here. The note with it: higher = more signal, called active from +8 up or from −8 down.
Assay [4] addresses Dihydroorotate dehydrogenase (quinone), mitochondrial (Plasmodium falciparum (isolate 3D7)) (UniProt Q08210). As to the kind of experiment: PfDHODH enzyme inhibitors, primary screen, biochemical, C-terminal His tag, absorbance 600 nm (AID 1175).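 Further: recombinant parasite enzyme with a five histidine tag at its C terminus; test concentration not given here.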 The conditions noted are these: DCIP absorbance 600 nm, higher = more signal, called active from +8 up or from −8 down.
The nature of assay [5]: P. aeruginosa biofilm formation inhibitors, primary screen, strain PAO1, LB-PBS medium, absorbance 600 nm (AID 1176). Further: test concentration not given here. The note with it: P. aeruginosa PAO1 growth/biofilm, A600, 12 h; higher = more signal.
Assay [6] in a line: S. cerevisiae RM11-1a growth modifiers, primary screen, strain RM11-1a, OD600, basal, 24 h (AID 1177).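 Further: cultures grown under basal conditions with no added stressor; test concentration not given here.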 The conditions noted are these: OD600, 24 h, higher = more signal, called active from +8 up or from −8 down.
Assay [7] in a line: E. coli acrAB mutant growth effects, primary screen, E. coli filamentation inducers, strain DRC39, OD650, 24 h (AID 1178).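 Further: growth measured as culture turbidity by optical density at 650 nm; test concentration not given here.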 The note with it: higher = more signal, called active from +8 up or from −8 down.
Assay [8] can be described thus: E. coli acrAB mutant growth effects, primary screen, E. coli filamentation inducers, strain DRC39, OD650, 48 h (AID 1179).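 Further: screen aims at cell division blockers that make cells filament.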 The note with it: E. coli DRC39 delta-acrAB growth, higher = more signal, called active from +8 up or from −8 down.
Assay [9] in a line: RPMI8226 myeloma cell viability, profiling panel, resazurin fluorescence, basal, 24 h, PK04 Diversity Set (AID 1180).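 Further: RPMI8826 multiple myeloma cell line at 5000 cells per well; test concentration not given here.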 The conditions noted are these: higher = more signal.
Assay [10] addresses E3 ubiquitin-protein ligase XIAP (Homo sapiens) (UniProt P98170). As to the kind of experiment: XIAP binders, primary screen, biophysical, small-molecule microarray, fluorescence 635 nm (AID 1181).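 Further: score merges 667 nm emission and signal to noise over triplicate slides.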 The note with it: small-molecule microarray binding, higher = more signal.

Dihydroorotate dehydrogenase (quinone), mitochondrial (Plasmodium falciparum (isolate 3D7)), sequence (Q08210 whole entry, looked up): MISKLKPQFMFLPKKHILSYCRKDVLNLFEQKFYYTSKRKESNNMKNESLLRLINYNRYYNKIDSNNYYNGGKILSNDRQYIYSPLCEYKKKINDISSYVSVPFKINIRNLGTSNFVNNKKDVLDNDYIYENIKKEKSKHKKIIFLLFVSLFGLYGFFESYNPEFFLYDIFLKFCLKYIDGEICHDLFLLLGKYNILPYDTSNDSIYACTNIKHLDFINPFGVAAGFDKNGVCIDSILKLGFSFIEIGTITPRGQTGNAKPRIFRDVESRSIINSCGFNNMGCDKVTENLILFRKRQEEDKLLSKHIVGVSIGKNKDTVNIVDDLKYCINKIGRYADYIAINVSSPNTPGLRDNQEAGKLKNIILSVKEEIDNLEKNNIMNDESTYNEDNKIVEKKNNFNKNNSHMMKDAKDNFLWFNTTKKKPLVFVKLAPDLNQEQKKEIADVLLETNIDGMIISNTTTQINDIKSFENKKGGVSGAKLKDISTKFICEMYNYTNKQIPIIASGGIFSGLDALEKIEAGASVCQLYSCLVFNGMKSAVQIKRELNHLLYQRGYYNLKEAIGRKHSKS
E3 ubiquitin-protein ligase XIAP (Homo sapiens), sequence (P98170 whole entry, looked up): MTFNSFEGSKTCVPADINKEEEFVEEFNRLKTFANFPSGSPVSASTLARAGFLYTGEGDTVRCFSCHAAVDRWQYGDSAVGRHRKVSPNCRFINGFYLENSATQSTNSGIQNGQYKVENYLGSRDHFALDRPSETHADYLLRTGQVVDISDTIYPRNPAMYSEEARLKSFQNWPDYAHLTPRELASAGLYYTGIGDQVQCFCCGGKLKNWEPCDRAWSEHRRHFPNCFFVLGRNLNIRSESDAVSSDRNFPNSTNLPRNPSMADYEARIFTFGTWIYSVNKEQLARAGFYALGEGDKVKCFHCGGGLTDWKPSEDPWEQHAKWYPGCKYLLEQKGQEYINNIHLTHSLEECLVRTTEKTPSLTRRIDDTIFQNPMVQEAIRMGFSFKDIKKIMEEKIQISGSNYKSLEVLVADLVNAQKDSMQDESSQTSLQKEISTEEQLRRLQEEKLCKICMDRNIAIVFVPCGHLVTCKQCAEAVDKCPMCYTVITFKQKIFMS

Regarding `O=C1C[C@H](c2ccccc2)[C@H](c2ccc(Br)cc2)O1`, the z-score is -0.598 in [1]; -8.77 (active) in assay [2]; -0.118 (inactive) in [3]; 0.605 (inactive) in [5]; -2.74 (inactive) in assay [6]; 0.358 (inactive) in [7]. Further, the figures for the z-score in assay [8] and in assay [9] were -1.67 (inactive) and 0.0497, respectively. In addition, the composite z-score is -1.24 (inactive) in assay [4] and -0.0438 in assay [10].

Consider `C[C@@H]1CC[C@H]2C(=O)OC(CN3C(=O)c4ccccc4C3=O)CN2[C@H]1c1ccc(Br)cc1` (stereo not given in full), for which the z-score is 0.462 in assay [1]; -0.501 (inactive) in assay [2]; 0.668 (inactive) in [3]; -0.27 (inactive) in assay [5]; 0.183 (inactive) in [6]; 0.786 (inactive) in assay [7]. Moreover, the z-score in [8] is 0.467 (inactive); in [9], 0.685. Besides, the composite z-score in assay [4] was 0.639 (inactive); in [10], -0.0438.

Regarding `O=C1[C@H]2CCn3c(=O)n(-c4ccccc4)c(=O)n3[C@H]2[C@H](O)[C@@H]2O[C@H]12`, the z-score is -0.507 in [1]; -0.251 (inactive) in [2]; -0.468 (inactive) in assay [3]; -0.212 (inactive) in assay [5]; -0.303 (inactive) in [6]; -0.447 (inactive) in assay [7]. Besides, the z-score was -0.489 (inactive) in [8] and -0.579 in [9]. Besides, the values for the composite z-score in assay [4] and in assay [10] were -0.106 (inactive) and -0.287, respectively.

As for `CN1CCc2nc(-c3ccccc3)c(-c3ccccc3)cc2C1`, the z-score is 0.713 in assay [1]; 0.0367 (inactive) in assay [2]; 0.476 (inactive) in [3]; -0.364 (inactive) in [5]; 0.298 (inactive) in assay [6]; 0.38 (inactive) in assay [7]. The z-score in assay [8] is 0.105 (inactive); in assay [9], 0.639. The results for the composite z-score in [4] and in [10] were -0.191 (inactive) and 0.0024, respectively.

`CO[C@@H](C(C)C)[C@@H](C)C1OC(=O)CC1O` (stereo not given in full): the z-score was -0.544 in assay [1]; -0.139 (inactive) in assay [2]; -0.766 (inactive) in assay [3]; -0.139 (inactive) in assay [5]; -0.622 (inactive) in [6]; 0.284 (inactive) in [7]. Also, the values for the z-score in assay [8] and in assay [9] were 0.468 (inactive) and -1.17, respectively. The composite z-score in assay [4] was -0.531 (inactive); in assay [10], -0.0391.

`CC(=O)OC[C@H]1O[C@H](CC=NOC[C@@H](O)[C@H]2O[C@@H]3OC(C)(C)O[C@@H]3[C@H]2O)C=C[C@@H]1OC(C)=O`: the z-score in [1] is 0.287; in [2], 0.933 (inactive); in [3], -1.15 (inactive); in assay [5] it was -0.124 (inactive); in assay [6], 1.08 (inactive); in assay [7] it was 0.644 (inactive). The z-score in assay [8] was -0.717 (inactive); in assay [9], -0.754. Also, the values for the composite z-score in assay [4] and in [10] were 0.189 (inactive) and 0.013, respectively.

Take `CC(=O)OC[C@H]1O[C@H](CCON=C(C)C)C=C[C@@H]1OC(C)=O`: the z-score in [1] was -0.97; in [2], 0.421 (inactive); in assay [3], -0.54 (inactive); in [5], 0.265 (inactive); in assay [6] it was 0.404 (inactive); in [7], 0.795 (inactive). Moreover, the values for the z-score in assay [8] and in [9] were -0.844 (inactive) and -0.0326, respectively. Further, the composite z-score in [4] was -0.0136 (inactive); in assay [10] it was -0.102.

Take `CCOC(=O)[C@H](Cc1ccccc1)NC(=O)CCC1CC(OC(=O)NCc2ccc3c(c2)OCO3)CC2(CCCC(COC(=O)NCCCN3CCCC3=O)O2)O1` (stereo not given in full): the z-score in assay [1] is 0.557; in assay [2] it was -0.547 (inactive); in assay [3], 0.913 (inactive); in assay [5], -0.801 (inactive); in [6] it was -0.012 (inactive); in assay [7] it was -0.131 (inactive). For the same compound, the z-score in assay [8] is 0.186 (inactive); in [9], 1.36. The results for the composite z-score in [4] and in assay [10] were -0.59 (inactive) and -0.124, respectively.

For `COc1ccc(O[C@H]2C=C[C@@H](c3ccccc3)O[C@@H]2CO)cc1`, the z-score in [1] was 0.121; in assay [2] it was -4.83 (inactive); in [3], 0.222 (inactive); in [5], 0.438 (inactive); in assay [6] it was 0.0505 (inactive); in assay [7], 0.137 (inactive). In addition, the z-score in assay [8] is -0.447 (inactive); in assay [9], -0.5. The values for the composite z-score in assay [4] and in assay [10] were -0.163 (inactive) and -0.042, respectively.

Take `CCN1C(=O)[C@H]2[C@H]3[C@H](O)[C@H](O)CC(=NOC[C@@H](O)[C@H]4O[C@@H]5OC(C)(C)O[C@@H]5[C@H]4O)[C@@H]3CC[C@H]2C1=O`: the z-score was -1.27 in assay [1]; -0.569 (inactive) in assay [2]; -2.69 (inactive) in [3]; -0.795 (inactive) in assay [5]; -0.0223 (inactive) in [6]; 0.74 (inactive) in assay [7]. Also, the results for the z-score in assay [8] and in [9] were 0.144 (inactive) and -0.767, respectively. The composite z-score is -0.898 (inactive) in assay [4] and 0.0126 in assay [10].

Turning to `CCOC(=O)[C@H](Cc1ccccc1)NC(=O)CCC1CC(OC(=O)NCc2ccc3c(c2)OCO3)CC2(CCCC(COC(=O)NCCc3ccc(Cl)cc3)O2)O1` (stereo not given in full), the z-score in assay [1] is -0.202; in assay [2] it was -0.65 (inactive); in [3] it was 0.366 (inactive); in [5], 0.769 (inactive); in [6], -1.72 (inactive); in assay [7], -0.226 (inactive). Further, the z-score in assay [8] is -0.756 (inactive); in assay [9], -0.759. Besides, the composite z-score was -1.47 (inactive) in [4] and -0.133 in assay [10].

As for `Cc1cc2c(nc1C)CCCCN2CC(O)CN1CCCc2nc(-c3ccc(Br)cc3)ccc21` (stereo not given), the z-score in [1] is -0.225; in assay [2], -0.849 (inactive); in [3] it was -1.51 (inactive); in [5], 0.38 (inactive); in assay [6] it was 0.919 (inactive); in [7], 0.608 (inactive). Further, the z-score was 0.348 (inactive) in assay [8] and -1.48 in assay [9]. Also, the composite z-score in assay [4] was 0.667 (inactive); in assay [10], 0.131.

In the case of `CC(C)(C)N1C(=O)[C@H]2[C@@H]3C(=CC[C@H]2C1=O)C(=O)[C@H]1O[C@H]1[C@H]3O`, the z-score in [1] was -4.22; in [2] it was -4.73 (inactive); in assay [3], -7.59 (inactive); in assay [5] it was -0.331 (inactive); in assay [6], -3.03 (inactive); in [7], -0.662 (inactive). Also, the z-score is -0.613 (inactive) in assay [8] and -5.04 in [9]. In addition, the composite z-score is -2.71 (inactive) in assay [4] and -0.178 in [10].
